Source: PubChem BioAssay (Tox21)
Where “and” joins values, the source holds several entries; their conditions need not be identical. Equal values may be shown once. Values without a mark were called inactive. Records with an inconclusive call do not appear. A call without a number means that no potency is given here. Calls of active or inactive are those of the source. Unless noted, the call rests on the fitted dose curve; in most records, active means well fitted curve in the direction sought with a large enough effect in the repeat runs; inconclusive means weak or mixed curves; inactive means no such curve, though single readings can be large; an effect the other way counts as inactive or inconclusive.

What was measured:
[1] = qHTS assay for small molecules that induce genotoxicity in human embryonic kidney cells expressing luciferase-tagged ATAD5 (AID 651632); further: nearly all actives have a fitted effect of over 15% in size
How it was run: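 Concentration-response screen for ATAD5 upregulation in HEK293T luciferase reporter cells; 16 hr treatment at 37C, then luminescence after 30 min with Amplite at room temperature.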

[2] = qHTS assay for small molecule agonists of the p53 signaling pathway - cell viability (AID 651633; calls by dose curve; further: nearly all actives have a fitted effect of over 30% in size; further: potency means the concentration at half of the fitted maximal effect)
How it was run: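 p53RE-bla cells were treated with compound for 16 hours at 37 C. Cytotoxicity was then measured as CellTiter-Glo luminescence after 30 min at room temperature.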

[3] = qHTS assay for small molecules that induce genotoxicity in human embryonic kidney cells expressing luciferase-tagged ATAD5 - cell viability (AID 651634; calls by dose curve; further: nearly all actives have a fitted effect of over 25% in size; further: potency means the concentration at half of the fitted maximal effect)
How it was run: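 15.5 hr compound or vehicle exposure of HEK293T cells expressing luciferase-tagged ATAD5 at 37C; live-cell protease activity is read by fluorescence after 30 min of CellTiter-Fluor.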

[4] = qHTS assay for small molecule disruptors of the mitochondrial membrane potential - cell viability (AID 720634; calls by dose curve;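 further: human HepG2 liver cancer cells; series mostly up to about 83 µM; nearly all actives have a fitted effect of over 20% in size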)
How it was run: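 In this qHTS format, HepG2 cells plated overnight were pinned with compound, incubated 1 hr, and assayed for ATP luminescence with CellTiter-Glo after m-MPI dye addition.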

[5] = qHTS assay to test for compound auto fluorescence at 590 nm (red) in HepG2 cells (AID 720674)
How it was run: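 Seeding: 2,000 HepG2 cells/well, MEM/10% FBS, overnight 37 C. Dosing: compound vs DMSO. Incubation: 1 hr, 37 C, 5% CO2. Read: fluorescence 540 ex/590 em, Rose Bengal sodium as red reference.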

[6] = qHTS assay to test for compound auto fluorescence at 460 nm (blue) in HEK293 cells (AID 720678)
How it was run: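 Blue read-out at excitation 405 nm and emission 460 nm follows overnight compound exposure of HEK293 cells at 37C in 5% CO2. Activity is given as auto fluorescence equivalency to triamterene.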

[7] = qHTS assay to test for compound auto fluorescence at 590 nm (red) in HEK293 cells (AID 720679)
How it was run: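 Red channel, Ex/Em 540/590nm; signal expressed as equivalency to Rose Bengal sodium. HEK293, 2,000 cells/well, 10% dialyzed FBS; 23 nL compound pinned after 4-5 hr attachment; overnight 37C/5% CO2 before reading.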

[8] = qHTS assay to test for compound auto fluorescence at 460 nm (blue) in HEK293 cell free culture (AID 720681)
How it was run: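 Compounds were added to cell-free DMEM with 10% FBS and fluorescence read directly. The blue channel used 405 nm excitation and 460 nm emission, with triamterene as the reference fluorophore.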

[9] = qHTS assay to test for compound auto fluorescence at 535 nm (green) in HEK293 cell free culture (AID 720682)
How it was run: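 Using fluorescein as calibrant, autofluorescence was quantified at 485/535 nm in cell-free DMEM containing 10% FBS after pintool addition of compound or vehicle.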

[10] = qHTS assay to identify small molecule antagonists of the glucocorticoid receptor (GR) signaling pathway - cell viability counter screen (AID 720693); further: nearly all actives have a fitted effect of over 55% in size
[11] = qHTS assay to identify small molecule antagonists of the androgen receptor (AR) signaling pathway using the MDA cell line - cell viability counter screen (AID 743041; further: nearly all actives have a fitted effect of over 45% in size)
How it was run: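 Cytotoxicity counter screen: MDA-kb2 AR-luc cells, compound + R1881, 16 h, 37C, 0% CO2; CellTiter-Fluor added at 15.5 h, fluorescence read after 30 min.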

[12] = system: thyroid hormone receptor (rat, GH3 cells); experiment: qHTS assay to identify small molecule agonists of the thyroid receptor (TR) signaling pathway (AID 743066; calls by dose curve; further: potency means the concentration at half of the fitted maximal effect)
[13] = qHTS assay to identify small molecule antagonists of the estrogen receptor alpha (ER-alpha) signaling pathway - cell viability counter screen (AID 743074; calls by dose curve;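 further: HEK293 cells carrying ER-alpha-UAS-bla reporter stimulated with 17beta-estradiol; nearly all actives have a fitted effect of over 45% in size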)
[14] = qHTS assay to identify small molecule antagonists of the estrogen receptor alpha (ER-alpha) signaling pathway using the BG1 cell line - cell viability counter screen (AID 743081);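 further: compound given together with 17beta-estradiol as the ER stimulus; nearly all actives have a fitted effect of over 45% in size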; further: potency means the concentration at half of the fitted maximal effect
[15] = target: Aromatase (Homo sapiens) (UniProt P11511); experiment: qHTS assay to identify aromatase inhibitors (AID 743083); further: series mostly up to about 70 µM; nearly all actives have a fitted effect of over 55% in size
[16] = qHTS assay to identify aromatase inhibitors - cell viability counter screen (AID 743084);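 further: cells stimulated with testosterone during compound exposure; nearly all actives have a fitted effect of over 55% in size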
[17] = qHTS assay to identify small molecule that activate the aryl hydrocarbon receptor (AhR) signaling pathway - cell viability counter screen (AID 743086);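 further: HepG2 liver cells carrying the AhR DRE luciferase reporter; series mostly up to about 70 µM; nearly all actives have a fitted effect of over 45% in size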
How it was run: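 HepG2-AhR-luc (HG2L7.5c1) cells, 4000/well, treated 24 h at 37 C with compound; viability measured as CellTiter-Fluor fluorescence after 30 min in the same wells as the luciferase read.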

[18] = qHTS assay to identify small molecule phospholipidosis (PLD) inducers (AID 1259344; active means well fitted curve in the direction sought with a large enough effect; an effect the other way counts as inactive or inconclusive)
How it was run: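 Read-out is LipidTOX Red fluorescence (ex 595/em 615) imaged in HepG2 cells after 24 h compound exposure at 37 C, with Hoechst nuclear counterstain (ex 352/em 461) allowing per-cell normalisation.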

[19] = target: Nuclear receptor subfamily 1 group I member 2 (Rattus norvegicus) (UniProt Q9R1A7); experiment: Rat pregnane X receptor (rPXR) activation by small molecules, qHTS assay (AID 1346983); settings: rPXR luciferase reporter cells, One-Glo luminescence, 24 h; max activation: hits give high values; further: nearly all actives have a fitted effect of over 20% in size
How it was run: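 Cell-based rPXR activation assay: rPXR cells, 2,000 per well, rested 5hr at 37 C, then exposed to compounds in DMSO for 24 hr at 37 C. Luciferase activity read by One-Glo luminescence after 30 min at room temperature.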

[20] = target: Nuclear receptor subfamily 1 group I member 2 (Homo sapiens) (UniProt O75469); experiment: CYP3A4 induction through human pregnane X receptor (PXR) by small molecules, qHTS assay (AID 1346984); further: nearly all actives have a fitted effect of over 40% in size; further: potency means the concentration at half of the fitted maximal effect
How it was run: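 After 24 h at 37C with compound, DPX-2 cells (HepG2, co-transfected PXR response element and CYP3A4 promoter-luciferase) got 3uM final P450-Glo Luciferin-IPA for 3 h; One-Glo luminescence followed.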

Sequence of Aromatase (Homo sapiens) (P11511 whole entry, looked up): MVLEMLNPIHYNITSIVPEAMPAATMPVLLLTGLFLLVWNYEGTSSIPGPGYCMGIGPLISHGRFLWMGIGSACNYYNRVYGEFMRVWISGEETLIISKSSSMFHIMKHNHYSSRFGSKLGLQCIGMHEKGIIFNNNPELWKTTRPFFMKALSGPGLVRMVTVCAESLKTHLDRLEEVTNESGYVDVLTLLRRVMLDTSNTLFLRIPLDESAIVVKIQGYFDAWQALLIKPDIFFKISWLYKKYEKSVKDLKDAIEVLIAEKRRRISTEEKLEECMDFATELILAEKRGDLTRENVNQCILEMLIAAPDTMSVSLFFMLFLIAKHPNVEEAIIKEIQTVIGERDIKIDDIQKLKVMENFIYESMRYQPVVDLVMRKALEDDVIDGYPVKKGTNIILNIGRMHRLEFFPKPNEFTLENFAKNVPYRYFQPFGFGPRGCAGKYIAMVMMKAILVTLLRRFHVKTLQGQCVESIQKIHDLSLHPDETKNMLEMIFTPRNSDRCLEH
Sequence of Nuclear receptor subfamily 1 group I member 2 (Rattus norvegicus) (Q9R1A7 whole entry, looked up): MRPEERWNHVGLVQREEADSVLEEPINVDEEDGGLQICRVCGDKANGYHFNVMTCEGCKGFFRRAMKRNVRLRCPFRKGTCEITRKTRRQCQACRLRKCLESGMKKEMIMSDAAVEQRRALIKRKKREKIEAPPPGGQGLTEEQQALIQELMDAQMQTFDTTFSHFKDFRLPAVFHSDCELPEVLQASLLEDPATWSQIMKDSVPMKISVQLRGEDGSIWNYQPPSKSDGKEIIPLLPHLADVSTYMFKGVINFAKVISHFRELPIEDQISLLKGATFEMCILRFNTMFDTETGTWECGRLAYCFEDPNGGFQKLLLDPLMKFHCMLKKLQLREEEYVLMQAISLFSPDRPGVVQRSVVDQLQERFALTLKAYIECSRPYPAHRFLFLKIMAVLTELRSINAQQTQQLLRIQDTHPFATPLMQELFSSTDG

SMILES	Potency [1]	Potency [2]	Potency [3]	Potency [4]	outcome [5]	Potency [6]	outcome [7]	Potency [8]	Potency [9]	Potency [10]	Potency [11]	Potency [12]	Potency [13]	Potency [14]	Potency [15]	Potency [16]	Potency [17]	Potency [18]	max activation [19]	Potency [20]
CC(=O)Oc1ccc2c3c1O[C@H]1[C@@H](OC(C)=O)C=C[C@H]4[C@@H](C2)N(C)CC[C@@]341	inactive	inactive	inactive	inactive	inactive	inactive	inactive	inactive	inactive	inactive	inactive	inactive	inactive	inactive	inactive	inactive	inactive	inactive	0.899%	inactive
O=C1CN(O)C(c2ccccc2)=c2cc(Cl)ccc2=N1	inactive	inactive	inactive	inactive	inactive	inactive	inactive	inactive	inactive	inactive	inactive	inactive	inactive	inactive	inactive	inactive	inactive	inactive	-6.23%	inactive
c1cc2c(c(NC3=NCCN3)c1)CCCC2	inactive	inactive	inactive	inactive	inactive	inactive	inactive	inactive	inactive	inactive	inactive	inactive	inactive	inactive	inactive	inactive	inactive	inactive	-5.45%	inactive
CCOc1ccc2c3c1O[C@H]1[C@@H](O)C=C[C@H]4[C@@H](C2)N(C)CC[C@@]341	inactive	inactive	inactive	inactive	inactive	inactive	inactive	inactive	inactive	inactive	inactive	inactive	inactive	inactive	inactive	inactive	inactive	inactive	-1.03%	7.94 µM (active)
CC(=O)O[C@H]1CC[C@H]2[C@@H]3CCC4=CC(=O)CCC4=C3C=C[C@]12C	inactive	inactive	inactive	inactive	inactive	inactive	inactive	inactive	inactive	–	inactive	inactive	–	inactive	inactive	inactive	inactive	inactive	-1.98%	inactive
O=S(=O)(O)c1cc(O)ccc1O	inactive	inactive	inactive	inactive	inactive	inactive	inactive	inactive	inactive	inactive	inactive	inactive	inactive	inactive	–	–	inactive	inactive	–	–
COc1ccc(OC)c([C@@H](O)[C@H](C)N)c1	inactive	inactive	inactive	inactive	inactive	inactive	inactive	inactive	inactive	inactive	inactive	29.8 µM (active)	inactive	inactive	inactive	inactive	inactive	inactive	-3.61%	inactive
CC(=O)OO	inactive	inactive	inactive	inactive	inactive	inactive	inactive	inactive	inactive	inactive	inactive	inactive	inactive	inactive	inactive	inactive	inactive	inactive	-0.773%	inactive
CC1(C)S[C@@H]2[C@H](N)C(=O)N2[C@H]1C(=O)O	inactive	inactive	inactive	inactive	inactive	inactive	inactive	inactive	inactive	inactive	inactive	inactive	inactive	inactive	inactive	inactive	inactive	inactive	-2.48%	inactive
C=CCN(C1=NCCN1)c1c(Cl)cccc1Cl	inactive	inactive	inactive	inactive	inactive	inactive	inactive	inactive	inactive	inactive	inactive	inactive	inactive	inactive	inactive	inactive	inactive	inactive	-3.97%	inactive
C[C@]12C=CC(=O)C=C1CC[C@@H]1[C@@H]2CC[C@]2(C)OC(=O)CC[C@@H]12	inactive	inactive	inactive	inactive	inactive	inactive	inactive	inactive	inactive	inactive	inactive	inactive	inactive	inactive	inactive	inactive	inactive	inactive	-1.12%	inactive
C[C@]12CCC(=O)C=C1C=C[C@@H]1[C@@H]2CC[C@@]2(C)[C@H]1CC[C@@]2(O)CCC(=O)O	inactive	inactive	inactive	inactive	inactive	inactive	inactive	inactive	inactive	inactive	inactive	inactive	–	inactive	inactive	inactive	inactive	inactive	4.24%	inactive
CC(=O)[C@H]1CC[C@H]2[C@@H]3CC[C@@H]4C[C@H](O)CC[C@]4(C)[C@H]3CC[C@]12C	inactive	–	inactive	inactive	inactive	inactive	inactive	inactive	inactive	inactive	inactive	inactive	inactive	inactive	inactive	inactive	inactive	inactive	6.21%	inactive
C#CC(C)(O)CC (centres undefined)	inactive	inactive	inactive	–	inactive	inactive	inactive	inactive	inactive	inactive	inactive	inactive	inactive	inactive	inactive	inactive	inactive	inactive	-2.56%	inactive
CNC(C)C(O)c1ccc(O)cc1 (centres undefined)	inactive	inactive	inactive	inactive	inactive	inactive	inactive	inactive	inactive	inactive	inactive	inactive	inactive	inactive	inactive	inactive	inactive	inactive	-2.76% and -1.51%	inactive
C[N+]1(C)[C@@H]2CC[C@H]1CC(OC(=O)c1c[nH]c3ccccc13)C2 (some centres undefined)	inactive	inactive	inactive	inactive	inactive	inactive	inactive	inactive	inactive	inactive	inactive	inactive	inactive	inactive	inactive	inactive	inactive	inactive	-3.92%	inactive
N#CC1(N2CCCCC2)CCCCC1	inactive	inactive	inactive	inactive	inactive	inactive	inactive	inactive	inactive	inactive	inactive	inactive	inactive	inactive	inactive	inactive	inactive	inactive	-1.32%	inactive
C[C@]12CC[C@H](OS(=O)(=O)O)CC1=CC[C@@H]1[C@@H]2CC[C@]2(C)C(=O)CC[C@@H]12	inactive	inactive	inactive	inactive	inactive	inactive	inactive	inactive	inactive	inactive	inactive	inactive	inactive	inactive	inactive	inactive	inactive	inactive	-3.4%	inactive
O=C(CS(=O)C(c1ccccc1)c1ccccc1)NO (centres undefined)	inactive	inactive	inactive	inactive	inactive	inactive	inactive	inactive	inactive	inactive	inactive	inactive	inactive	inactive	inactive	inactive	–	inactive	-2.68%	inactive
C[C@@H]([C@H](O)c1ccccc1)N(C)C	inactive	inactive	inactive	inactive	inactive	inactive	inactive	inactive	inactive	inactive	inactive	inactive	inactive	inactive	inactive	inactive	inactive	inactive	-2.62%	inactive
CN[C@H]1C[C@@H](N)[C@H](O)[C@@H](O[C@@H]2O[C@H](CO)[C@H](O)[C@@H]3OC4(O[C@H]23)O[C@H](C(N)CO)[C@H](O)[C@H](O)[C@H]4O)[C@@H]1O (some centres undefined)	inactive	inactive	inactive	inactive	inactive	inactive	inactive	inactive	inactive	inactive	inactive	inactive	inactive	inactive	inactive	inactive	inactive	inactive	-3.01%	inactive
CN1[C@H]2CC[C@@H]1[C@@H](C(=O)O)[C@@H](OC(=O)c1ccccc1)C2	inactive	inactive	inactive	inactive	inactive	inactive	inactive	inactive	inactive	inactive	inactive	inactive	inactive	inactive	inactive	inactive	inactive	inactive	-2.75%	inactive
[2H]C([2H])([2H])[C@H](N)Cc1ccccc1	inactive	inactive	inactive	inactive	inactive	inactive	inactive	inactive	inactive	inactive	inactive	inactive	inactive	inactive	inactive	inactive	inactive	inactive	-6.9%	inactive
CCNC(C)Cc1cccc(C(F)(F)F)c1 (centres undefined)	inactive	inactive	inactive	inactive	inactive	inactive	inactive	inactive	inactive	inactive	inactive	inactive	inactive	inactive	inactive	inactive	inactive	inactive	-1.05%	inactive
O=[N+]([O-])c1cc(I)c(O)c(I)c1	inactive	3.76 µM (active)	23.7 µM (active)	–	inactive	inactive	inactive	inactive	inactive	–	inactive	–	–	10.6 µM (active)	inactive	inactive	inactive	inactive	-2.81%	inactive
O=c1[nH]cc(N(CCCl)CCCl)c(=O)[nH]1	inactive	inactive	inactive	–	inactive	inactive	inactive	inactive	inactive	inactive	inactive	inactive	–	inactive	inactive	inactive	inactive	inactive	-3.28%	inactive
S=C(S)N1CCNCC1	inactive	inactive	inactive	inactive	inactive	inactive	inactive	inactive	inactive	inactive	inactive	inactive	inactive	inactive	inactive	inactive	inactive	inactive	-2.4%	inactive
